# Screening results (PubChem BioAssay)
# The list is not random: actives were taken first. Their share in the collection is about 2%.
# KDM4E inh – inhibitors of human JMJD2E histone demethylase; 1.6% of 230,000 active; JMJD2E catalytic domain, FDH-coupled NADH fluorescence (FDH is formaldehyde dehydrogenase); Potency, µM (titrated, usually from 57.1 µM), most hits filed as inhibitors; B2RXH2; active means well fitted inhibition curve with a large enough effect, not every such curve was filed as active; inconclusive means small, poorly fitted or top-dose-only effect, or another doubt; inactive means no such curve, though single readings can be large or run the other way; further: nearly all actives have a fitted effect of over 50% in size
# Target sequence (B2RXH2 1-337 limits assumed): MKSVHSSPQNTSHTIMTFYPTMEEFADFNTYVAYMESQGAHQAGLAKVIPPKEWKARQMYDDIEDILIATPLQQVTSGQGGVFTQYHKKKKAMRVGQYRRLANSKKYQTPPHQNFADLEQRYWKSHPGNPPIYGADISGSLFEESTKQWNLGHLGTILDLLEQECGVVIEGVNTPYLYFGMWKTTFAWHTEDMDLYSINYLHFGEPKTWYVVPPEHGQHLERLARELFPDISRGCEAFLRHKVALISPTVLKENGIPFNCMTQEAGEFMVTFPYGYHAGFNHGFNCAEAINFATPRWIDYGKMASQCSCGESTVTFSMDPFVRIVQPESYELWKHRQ
# KCNH2 3.1 block – KCNH2 3.1 (human) potassium channel inhibition; U2OS KCNH2 3.1, thallium flux FluxOr; stronger effect = lower value; 0.95% of 340,000 active; activity change, % (tested at about 1.8 µM); AID 720553;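 active means maximum activity change below -70%; inconclusive means maximum activity change from -70% to -50%; inactive means maximum activity change above -50%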;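 further: thallium influx rate constant from kinetic fluorescence after stimulation buffer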
#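 Steps: virus added to U2OS suspension (4 h, RT, dark); medium with 10% FBS added, cells plated, 37 C overnight; FluxOr/Red40 loading buffer 45 min RT; stimulation buffer, 2 min kinetic read; rate constant normalized.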
# CtBP-E1A blk – inhibitors of CtBP/E1A interaction. 0.49% of 340,000 active. AlphaScreen GST-E1A/His-CtBP binding, 1536-well; stronger effect = lower value. activity change, % (no concentration beside the values)
#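 GST-E1A and His-tagged CtBP (125 nM each as 5X stock) were preincubated with pin-transferred compound for 2 h at 37 °C in the dark, then glutathione donor and nickel acceptor beads were added for 1 h before AlphaScreen reading.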
# Six1-Eya2 blk – blocks human Six1 binding to Eya2 | AlphaScreen GST-Six1/His-Eya2 binding, biochemical; stronger effect = lower value | activity change, % (concentration not given with the values) | 0.56% of 360,000 active | AID 651725
#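 Compounds are tested against tagged Six1 and Eya2 proteins bridged by glutathione donor and nickel acceptor beads; after a one-hour incubation at 37 °C without light, AlphaScreen emission is recorded.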
# KCNH2 WT inh – blocks the wildtype human KCNH2 potassium channel | Q12809 | 0.37% of 340,000 active | activity change, % at 1.84 µM | U2OS, BacMam KCNH2, thallium flux FluxOr; stronger effect = lower value;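 active means maximum activity change below -70%; inconclusive means maximum activity change between -70% and -50%; inactive means maximum activity change above -50%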
#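 U2OS cells were transduced with wild-type KCNH2 virus (2.03 x 10^8 / mL) for 4 h at room temperature, then cultured overnight at 37 C. Thallium flux was read with FluxOr dye. Rate constants were normalized to DMSO controls.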
# A number is an active result; – = inactive; ? = inconclusive; · = no result shown. Unless noted, no stated cut-off is given here; in the data, active means activity change below about -65%; inconclusive means mostly about -30% to -63%; inactive means weaker than that.
SMILES,KDM4E inh,KCNH2 3.1 block,CtBP-E1A blk,Six1-Eya2 blk,KCNH2 WT inh
O=C(OC1Cc2c(O)cc(O)cc2OC1c1cc(O)c(O)c(O)c1-c1c(C2Oc3cc(O)cc(O)c3CC2OC(=O)c2cc(O)c(O)c(O)c2)cc(O)c(O)c1O)c1cc(O)c(O)c(O)c1 (stereo not given),11.2µM,·,·,·,·
CC(=O)N1Cc2[nH]c3ccccc3c2CC1C(=O)O (stereo not given),·,-80.8,–,–,–
OC(CNCC1CCCO1)Cn1c2ccc(Cl)cc2c2cc(Cl)ccc21 (stereo not given),–,-99,–,–,?
CCc1cc2cc(C)cc(C)c2nc1SCC(=O)NNC(=O)c1ccco1,–,–,–,–,–
COc1cc(NCCCCCCN)c2ncccc2c1OC,·,–,-71,?,–
CCS(=O)(=O)c1ccc(OC)c(N=Nc2ccc(O)c3ncccc23)c1,17.8µM,–,-96.3,-91.6,–
CCOc1ccc(NC(=O)CC2C(=O)N(CC)C(=S)N2CCN2CCOCC2)cc1 (stereo not given),–,-87.5,–,–,–
CCc1ccccc1Nc1nn2c(=O)c3ccc(C(=O)NCc4ccccn4)cc3nc2s1,·,–,-79,?,–
Nc1nccc2c1ncn2C1OC(CO)C(O)C1O (stereo not given),·,–,–,–,–
Cc1oc2c(C)c3oc(=O)c(CCC(=O)NCCCCCC(=O)O)c(C)c3cc2c1C,·,–,?,?,–
CN1CCC(=C(c2ccccc2)c2ccc(Br)cc2)CC1,·,-96.8,·,–,–
Fc1cccc(CN2CCSCC2)c1,·,–,–,–,–
CCn1c(SCc2nc3sc(C(=O)O)c(C)c3c(=O)[nH]2)nc2ccccc21,–,–,–,-68,–
CCOC(=O)CN(C(=O)CSc1nnc2c(n1)[nH]c1ccc(F)cc12)c1ccccc1,–,–,-70,-66,–
COc1ccccc1NC1=C(NC(C)=O)C(=O)c2ccccc2C1=O,25µM,–,–,–,–
Cc1ccc(Oc2ncnc(N)c2[N+](=O)[O-])cc1,–,–,–,–,–
O=C(Nc1nc(-c2ccccn2)cs1)c1ccc(F)c(S(=O)(=O)N2CCOCC2)c1,·,–,-92.9,-92.6,–
Cc1ccc2occ(C3NC(C(=O)O)CS3)c(=O)c2c1 (stereo not given),?,–,–,–,–
CSc1nc2ccc(Br)cc2[nH]1,–,-72.2,–,–,–
COc1ccccc1CNC(=O)C1CCCN(c2cnccn2)C1 (stereo not given),·,–,–,–,–
COCc1c(C(=O)OCC(=O)NCCN2C(=O)CSC2=O)oc2ccccc12,?,–,–,–,-120
Cc1cc(C)n(-c2nc(SCCN(C)C)c3c4c(sc3n2)COC(C)(C)C4)n1,–,-137,–,–,?
CCOc1cccc(-c2nn3c(-c4cc(C)[nH]n4)nnc3s2)c1,–,–,-71,?,–
O=C(CN1CCCCCC1)NN(Cc1ccccc1)c1ccccc1,?,-95.5,–,–,–
COc1ccc(C(c2c(C)n(C)n(-c3ccccc3)c2=O)c2c(C)n(C)n(-c3ccccc3)c2=O)c(OC)c1OC,·,–,–,–,–
SMILES,KDM4E inh,KCNH2 3.1 block,CtBP-E1A blk,Six1-Eya2 blk,KCNH2 WT inh
CC1C[N+](=C2C=C(N3CCOCC3)CC(C)(C)C2)CC(C)O1 (stereo not given),25µM,–,–,–,–
Cc1cccc(OCC(=O)NCC(=O)N/N=C/c2cc(Br)ccc2OCc2ccccc2)c1,–,·,–,–,–
Cc1cc(C)c(Nc2n[nH]c(=S)s2)cc1C,·,–,–,–,–
CCOC(=O)C(NCc1ccccn1)(NC(=O)c1cccnc1)C(F)(F)F (stereo not given),–,–,–,-82.6,–
COc1ccc(CNC(=O)CNC(=O)[C@@H]2Cc3ccccc3CN2)cc1,·,–,–,–,–
Cc1cc(C)c2c(=O)n(CC(=O)N3CCN(c4ccccc4)CC3)ccc2n1,·,–,–,–,–
CCN1C2=NCCCN2c2ccccc21,–,–,–,–,–
COC(=O)N/N=C(C)\C=C\c1ccco1,–,–,·,–,·
CC(=NNC(=S)Nc1ccccc1Cl)c1ccccn1,·,–,-66,-90,–
Cc1cc(NC(=O)c2ccccc2)nc(C)n1,–,–,–,–,–
NC(=O)CN1CCN(c2nc(-c3ccc(F)cc3)cs2)CC1,–,–,–,–,–
COCCCNC(=O)c1nc2c(nnn2Cc2cc(C)ccc2C)c(=O)[nH]1,–,–,–,–,–
c1csc(-c2nnc(NC3CCCCC3)c3ccccc23)c1,?,–,–,?,–
CCOC(=O)c1ccc(NC(=O)CSc2nnnn2C2CCCCC2)cc1,–,–,–,–,–
COc1cccc(NC(=O)CN2CCN(c3ccc(F)cc3)CC2)c1,–,–,?,–,–
O=C(N/N=C/c1ccc(F)cc1)c1ccncc1,·,–,–,–,–
Cc1csc(SCC(=O)NC(=O)C2CCCCC2)n1,–,–,·,–,–
O=Cc1ccc(-n2cccn2)cc1,14.1µM,–,–,–,–
CC(=NNC(=S)N1CC2CCC(CC2)C1)c1ccncn1,·,–,-96.0,?,–
Cc1ccc(S(=O)(=O)N2CCN(C(=O)[C@H](Cc3ccccc3)NC(=O)c3ccco3)CC2)cc1,·,–,–,–,–
COc1cccc(O)c1CN1CCC(C(=O)Nc2ccc(Oc3cccnc3)cc2)CC1,·,–,–,–,–
O=C(CSc1n[nH]c(-c2ccccn2)n1)Nc1cccc(Cl)c1,·,-70.2,-96.8,-92.5,–
COc1ccc(C(=O)Nc2ccc(NC(=O)c3cccs3)cc2)cc1[N+](=O)[O-],–,–,–,–,–
O=C(Nc1cccc(O)c1)c1ccc(Br)c(S(=O)(=O)N2CCCCC2)c1,–,-91.9,–,–,–
O=C(N/N=C/c1ccccc1)c1cc(=O)[nH]c2ccccc12,–,–,–,–,–
SMILES,KDM4E inh,KCNH2 3.1 block,CtBP-E1A blk,Six1-Eya2 blk,KCNH2 WT inh
Nn1cnn(Cc2ccccc2)c1=S,–,–,–,–,–
Cc1ccccc1NC(=O)CSc1n[nH]c(-c2ccccn2)n1,·,–,-93.6,-91.7,–
CC(=NNC(=S)Nc1ccccc1)c1ccccn1,·,–,?,-89,–
Cc1nc(-c2cnn(-c3ccccc3)c2)c2cc(C)oc2n1,?,–,-88,-87,–
CC1=NN(c2ccccc2)C(=O)C1C=Nc1ccccc1O (stereo not given),31.6µM,–,?,–,–
Cc1ccc(-n2cc(CNCCCn3cccn3)c(-c3cccc(C)c3)n2)cc1,–,-81.3,–,–,?
NC(=O)c1sc2nc3c(c(-c4ccco4)c2c1N)CCC3,–,–,–,-71,–
CC1(C)C(=O)N(CCN2CCC(C(=O)c3ccc(F)cc3)CC2)c2ccccc21,–,-75.2,–,–,–
COc1ccc(NC(=O)CN(C)C(=O)c2ccc3c(c2)CC(c2ccccc2)OC3=O)cc1 (stereo not given),·,–,–,–,–
